# In the supplement of paper PMC6805474:
# Unmarked numbers belong to inactive results.
# Key:
# [1] = test system: Schistosoma mansoni schistosomula (NMRI); assay: phenotypic severity score (0-4); higher = more antischistosomal effect, active = 2 or more; conditions: 10 µM
# [2] = test system: Schistosoma mansoni schistosomula (Liberian); assay: drug effect (1 - score/DMSO control score) (fraction); higher = more antischistosomal effect, active = 0.5 or more; extreme values may be limits of the assay; conditions: 10 µM
# In short: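 Drug effect was calculated by comparing the mean score of the test wells with the mean score of the DMSO wells, and any negative value was set to zero. Duplicate wells of 50 Liberian-strain S. mansoni schistosomula, mechanically transformed from cercariae and pre-incubated at least 12 h, received 10 µM compound in Medium 199 with 5% FCS at 37 °C, 5% CO2, with 0.1% DMSO in the comparison wells. Visual scoring at 10× took place at 24, 48 and 72 h on a quarter-point scale from 3 (normal) to 0 (dead), and a plate counted only if its DMSO wells averaged at least 2.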
# 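Throughout, for phenotypic severity score (0-4): visual microscopic scoring of shape, motility and density changes versus 0.5% DMSO solvent controls, one point per descriptor, degeneracy or death scored 4, mean of duplicate wells.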
Compound,phenotypic severity score ([1]; 24 h),phenotypic severity score ([1]; 48 h),phenotypic severity score ([1]; 72 h),drug effect ([2]; 24 h),drug effect ([2]; 48 h),drug effect ([2]; 72 h)
CNc1nnc(Sc2cnn(-c3ccccc3)c(=O)c2Cl)s1,4 (active),4 (active),4 (active),1 (active),1 (active),1 (active)
CCc1nc2ccccc2n1CC(O)COc1cc(C)ccc1Cl (stereo not given),0,0,0,0.0909,0.25,0.236
CCCn1nnc(NC(=O)COc2ccc(C3CCCCC3)cc2)n1,0,0,0,0.136,0.2,0.182
O=C(NC1CC1)c1ccc(N2CCOc3ccc(Cl)cc32)s1,0,0,0,0.35,0.459,0.5 (active)
CCOC(=O)NC(=O)c1ccsc1NC(=O)c1nc2ccccc2s1,0,0,0,0.0909,0.2,0.182
CCOC(=O)c1cc(-c2csc(Nc3c(C)cc(C)cc3C)n2)on1,1,1,0,0.182,0.3,0.291
O=C1Nc2ccc(Br)cc2C12NCCc1c2[nH]c2ccccc12 (stereo not given),0,0,0,0.05,0.0811,0.167
O=C(NCCN1CCCC1)c1cc(NCCN2CCOCC2)nc2ccc(Cl)cc12,0,0,0,0.15,0.222,0.438
COc1ccc(C2(C(=O)Nc3ccc(Br)cc3)CCCC2)cc1,0,0,1,0.25,0.389,0.5 (active)
Cc1nc(-c2cccc(NCc3ccccc3)c2)[nH]c1C,0,0,0,0.1,0.111,0.25
CC(C)(C)OC(=O)N1CCC(Cn2nc(-c3cnc4ccccc4c3)c3c(N)ncnc32)CC1,1,4 (active),4 (active),0.405,0.444,0.688 (active)
COc1ccc(C2=NN(C3CCCCCC3)C(=O)C2(C)C)cc1OCc1ccccn1,,,,0.273,0.4,0.4
CN(C)c1cc(NC(=O)Nc2ccccc2)c2ccccc2n1,1,0,0,0.182,0.35,0.455
COc1ccc(-c2cnc3ccc(N4CCCC4)nn23)cc1OC,2 (active),4 (active),4 (active),0.784 (active),0.944 (active),1 (active)
Cc1ccc(NC(=O)c2cc(S(=O)(=O)NC(C)(C)C)ccc2C)nc1,0,0,0,0.2,0.222,0.375
CS(=O)(=O)c1cccc(-c2cnc3[nH]cc(-c4ccc(CCC(=O)O)cc4)c3c2)c1,0,0,0,0.227,0.6 (active),0.455
NS(=O)(=O)c1cccc(-c2ccc3ncc(N4CCOCC4)nc3c2)c1,0,0,0,0.15,0.189,0.455
O=C1N(Cc2cc3ccccc3s2)CC2CN(Cc3ccccc3)CCN12 (stereo not given),0,0,0,0.182,0.3,0.236
N=C(N)c1ccc(OCCCCCOc2ccc(C(=N)N)cc2)cc1,0,0,0,< 0,< 0,< 0
Clc1ccc(CN2CCN(C3=NCCN3)CC2)cc1Cl,1,0,0,0.1,0.0556,0.125
CNC(=O)C1Cc2c([nH]c3cc(Cl)ccc23)C2(CCN(CCc3ccccc3)CC2)N1 (stereo not given),0,0,0,0.1,0.514 (active),0.394
O=C(CN1CCOCC1)Nc1ccc2ncnc(Nc3ccc(OCc4cccc(F)c4)c(Cl)c3)c2c1,0,0,0,0.3,0.25,0.222
CC(=O)Nc1ccc(-c2noc(CC3CCCN(Cc4cccc(F)c4C)C3)n2)cc1 (stereo not given),0,0,0,0.1,0.0556,0.188
